According to publication PMC7862700, “An all-to-all approach to the identification of sequence-specific readers for epigenetic DNA modifications on cytosine”:

Key:
Assay in all cases: DAPPL (digital affinity profiling via proximity ligation, sequencing); 10 mM Tris-HCl pH 7.5, 50 mM NaCl, 1 mM DTT, 4% glycerol, room temperature, 30 min; GST-TFs on glutathione beads, 16-mer random dsDNA library, 0.1% formaldehyde crosslink after washing; high values mean tight binding
Details in all cases: protein: recombinant; tags: N-terminal GST; dsDNA, one strand shown
ERF = molecular target: T1, ERF (Homo sapiens, UniProt P50548 1-548)
T1 sequence: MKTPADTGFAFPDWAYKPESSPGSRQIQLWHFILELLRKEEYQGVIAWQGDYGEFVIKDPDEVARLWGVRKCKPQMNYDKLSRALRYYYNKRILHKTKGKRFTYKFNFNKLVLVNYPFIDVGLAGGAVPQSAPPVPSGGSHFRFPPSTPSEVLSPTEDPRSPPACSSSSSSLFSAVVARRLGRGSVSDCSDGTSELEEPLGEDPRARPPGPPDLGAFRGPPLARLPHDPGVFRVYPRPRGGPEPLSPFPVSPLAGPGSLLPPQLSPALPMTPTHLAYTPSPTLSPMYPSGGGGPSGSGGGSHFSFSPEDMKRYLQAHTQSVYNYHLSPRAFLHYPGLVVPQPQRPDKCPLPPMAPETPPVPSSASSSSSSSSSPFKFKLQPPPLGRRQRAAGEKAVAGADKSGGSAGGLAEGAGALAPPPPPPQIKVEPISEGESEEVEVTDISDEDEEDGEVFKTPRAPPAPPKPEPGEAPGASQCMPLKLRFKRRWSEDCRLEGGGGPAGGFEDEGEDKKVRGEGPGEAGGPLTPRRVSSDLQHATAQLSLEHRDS
Outline: (§1)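 Each value of binding signal is a hexamer's read frequency for a factor divided by the same hexamer's frequency in the tag-only sample. Barcoded, bead-captured GST fusions of human transcription factors made in yeast were pooled with that sample and incubated with 200 nmole of a random double-stranded 16-mer DNA library in Tris/NaCl/DTT/glycerol buffer at room temperature for 30 min. Washing, 0.1% formaldehyde crosslinking, proximity ligation, PCR and Illumina NextSeq500 sequencing followed.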

ETV3L = molecular target: T2, ETV3L (Homo sapiens, UniProt Q6ZN32 1-361)
T2 sequence: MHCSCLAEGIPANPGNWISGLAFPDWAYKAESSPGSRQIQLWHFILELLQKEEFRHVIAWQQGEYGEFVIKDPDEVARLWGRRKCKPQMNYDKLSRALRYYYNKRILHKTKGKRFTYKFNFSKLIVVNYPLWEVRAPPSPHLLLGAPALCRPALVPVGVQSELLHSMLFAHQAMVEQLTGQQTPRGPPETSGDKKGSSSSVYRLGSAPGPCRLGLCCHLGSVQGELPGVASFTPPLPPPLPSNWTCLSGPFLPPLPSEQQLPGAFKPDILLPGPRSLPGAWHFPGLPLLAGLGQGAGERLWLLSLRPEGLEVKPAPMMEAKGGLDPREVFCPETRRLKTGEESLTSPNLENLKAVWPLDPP
Outline: as §1

ETS2 = molecular target: T3, ETS2 (Homo sapiens, UniProt P15036 1-469)
T3 sequence: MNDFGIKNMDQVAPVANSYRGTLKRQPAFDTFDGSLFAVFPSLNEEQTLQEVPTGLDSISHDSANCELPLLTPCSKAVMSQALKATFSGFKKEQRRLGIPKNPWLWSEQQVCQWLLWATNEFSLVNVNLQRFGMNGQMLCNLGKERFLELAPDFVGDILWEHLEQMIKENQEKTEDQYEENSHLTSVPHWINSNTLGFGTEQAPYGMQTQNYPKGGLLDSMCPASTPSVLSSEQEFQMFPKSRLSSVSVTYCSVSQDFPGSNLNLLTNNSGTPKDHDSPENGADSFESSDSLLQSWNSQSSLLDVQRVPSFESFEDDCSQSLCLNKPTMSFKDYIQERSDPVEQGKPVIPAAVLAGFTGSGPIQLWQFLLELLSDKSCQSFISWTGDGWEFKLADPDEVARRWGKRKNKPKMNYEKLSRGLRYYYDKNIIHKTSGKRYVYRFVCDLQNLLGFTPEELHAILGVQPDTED
Outline: as §1

SPDEF = molecular target: T4, SPDEF (Homo sapiens, UniProt O95238 1-335)
T4 sequence: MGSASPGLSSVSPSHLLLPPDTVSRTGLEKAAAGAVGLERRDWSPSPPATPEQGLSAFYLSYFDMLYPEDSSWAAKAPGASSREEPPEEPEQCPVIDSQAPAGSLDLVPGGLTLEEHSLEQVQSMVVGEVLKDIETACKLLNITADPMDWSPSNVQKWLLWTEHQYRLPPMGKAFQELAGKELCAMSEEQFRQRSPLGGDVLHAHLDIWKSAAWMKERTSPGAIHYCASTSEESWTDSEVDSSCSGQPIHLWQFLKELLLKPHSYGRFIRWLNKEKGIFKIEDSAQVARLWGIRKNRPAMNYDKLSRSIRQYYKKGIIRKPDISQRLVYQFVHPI
Outline: as §1

ETV7 = molecular target: T5, ETV7 (Homo sapiens, UniProt Q9Y603 1-341)
T5 sequence: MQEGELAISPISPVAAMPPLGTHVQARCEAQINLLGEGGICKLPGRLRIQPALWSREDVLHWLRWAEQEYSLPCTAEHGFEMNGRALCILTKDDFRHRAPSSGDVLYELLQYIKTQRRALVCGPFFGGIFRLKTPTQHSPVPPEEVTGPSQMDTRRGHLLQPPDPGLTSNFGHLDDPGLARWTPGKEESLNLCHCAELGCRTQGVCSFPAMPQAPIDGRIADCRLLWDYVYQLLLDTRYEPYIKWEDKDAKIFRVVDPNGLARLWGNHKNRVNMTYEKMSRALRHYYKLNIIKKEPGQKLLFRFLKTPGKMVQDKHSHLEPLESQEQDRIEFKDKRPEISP
Outline: as §1

ELF5 = molecular target: T6, ELF5 (Homo sapiens, UniProt Q9UKW6-2 1-255)
T6 sequence: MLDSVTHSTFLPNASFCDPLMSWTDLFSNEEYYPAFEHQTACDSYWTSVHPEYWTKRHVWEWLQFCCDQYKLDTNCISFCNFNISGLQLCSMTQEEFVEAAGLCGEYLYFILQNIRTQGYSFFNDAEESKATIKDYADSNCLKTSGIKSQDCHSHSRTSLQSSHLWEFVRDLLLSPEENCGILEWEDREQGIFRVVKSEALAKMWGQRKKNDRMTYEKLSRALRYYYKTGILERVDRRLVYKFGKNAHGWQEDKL
Outline: as §1

ETV3 = molecular target: T7, ETV3 (Homo sapiens, UniProt P41162-2 1-143)
T7 sequence: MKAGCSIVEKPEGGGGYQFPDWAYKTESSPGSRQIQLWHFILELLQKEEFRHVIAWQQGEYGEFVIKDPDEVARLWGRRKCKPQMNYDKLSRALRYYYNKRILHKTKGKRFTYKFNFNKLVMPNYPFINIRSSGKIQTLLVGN
Outline: as §1

ETV6 = ETV6 (Homo sapiens, UniProt P41212 1-452)
ETV6, sequence (P41212 whole entry): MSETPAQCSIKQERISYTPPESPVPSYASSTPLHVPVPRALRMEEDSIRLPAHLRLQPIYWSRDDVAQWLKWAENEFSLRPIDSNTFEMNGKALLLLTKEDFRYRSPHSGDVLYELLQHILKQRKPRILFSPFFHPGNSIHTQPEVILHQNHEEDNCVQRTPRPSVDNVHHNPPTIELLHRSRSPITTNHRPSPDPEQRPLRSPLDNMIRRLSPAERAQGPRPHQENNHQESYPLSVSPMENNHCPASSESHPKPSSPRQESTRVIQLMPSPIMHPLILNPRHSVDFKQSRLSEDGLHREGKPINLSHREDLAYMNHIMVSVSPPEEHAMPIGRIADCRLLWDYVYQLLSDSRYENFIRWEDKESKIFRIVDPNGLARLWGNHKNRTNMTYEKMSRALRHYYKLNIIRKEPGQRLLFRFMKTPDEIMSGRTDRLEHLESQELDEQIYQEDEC
Outline: as §1

Sequence	binding signal (ERF)	binding signal (ETV3L)	binding signal (ETS2)	binding signal (SPDEF)	binding signal (ETV7)	binding signal (ELF5)	binding signal (ETV3)	binding signal (ETV6)
AACCAA	1.25 fold enrichment (6-mer frequency, TF over GST control)	1.15 fold enrichment (6-mer frequency, TF over GST control)	1.23 fold enrichment (6-mer frequency, TF over GST control)	1.21 fold enrichment (6-mer frequency, TF over GST control)	1.2 fold enrichment (6-mer frequency, TF over GST control)	1.16 fold enrichment (6-mer frequency, TF over GST control)	1.18 fold enrichment (6-mer frequency, TF over GST control)	1.29 fold enrichment (6-mer frequency, TF over GST control)
TATGAA	1.21 fold enrichment (6-mer frequency, TF over GST control)	1.21 fold enrichment (6-mer frequency, TF over GST control)	1.27 fold enrichment (6-mer frequency, TF over GST control)	1.16 fold enrichment (6-mer frequency, TF over GST control)	1.2 fold enrichment (6-mer frequency, TF over GST control)	1.07 fold enrichment (6-mer frequency, TF over GST control)	1.17 fold enrichment (6-mer frequency, TF over GST control)	1.13 fold enrichment (6-mer frequency, TF over GST control)
TATAGG	1.18 fold enrichment (6-mer frequency, TF over GST control)	1.14 fold enrichment (6-mer frequency, TF over GST control)	1.13 fold enrichment (6-mer frequency, TF over GST control)	1.19 fold enrichment (6-mer frequency, TF over GST control)	1.22 fold enrichment (6-mer frequency, TF over GST control)	1.23 fold enrichment (6-mer frequency, TF over GST control)	1.17 fold enrichment (6-mer frequency, TF over GST control)	1.11 fold enrichment (6-mer frequency, TF over GST control)
GCTTCA	1.33 fold enrichment (6-mer frequency, TF over GST control)	1.35 fold enrichment (6-mer frequency, TF over GST control)	1.27 fold enrichment (6-mer frequency, TF over GST control)	1.31 fold enrichment (6-mer frequency, TF over GST control)	1.34 fold enrichment (6-mer frequency, TF over GST control)	1.28 fold enrichment (6-mer frequency, TF over GST control)	1.24 fold enrichment (6-mer frequency, TF over GST control)	1.33 fold enrichment (6-mer frequency, TF over GST control)
TTTTCA	1.24 fold enrichment (6-mer frequency, TF over GST control)	1.26 fold enrichment (6-mer frequency, TF over GST control)	1.14 fold enrichment (6-mer frequency, TF over GST control)	1.18 fold enrichment (6-mer frequency, TF over GST control)	1.26 fold enrichment (6-mer frequency, TF over GST control)	1.25 fold enrichment (6-mer frequency, TF over GST control)	1.31 fold enrichment (6-mer frequency, TF over GST control)	1.21 fold enrichment (6-mer frequency, TF over GST control)
TTAAGG	1.16 fold enrichment (6-mer frequency, TF over GST control)	1.09 fold enrichment (6-mer frequency, TF over GST control)	1.1 fold enrichment (6-mer frequency, TF over GST control)	1.28 fold enrichment (6-mer frequency, TF over GST control)	1.12 fold enrichment (6-mer frequency, TF over GST control)	1.26 fold enrichment (6-mer frequency, TF over GST control)	1.16 fold enrichment (6-mer frequency, TF over GST control)	1.06 fold enrichment (6-mer frequency, TF over GST control)
TGGTCT	1.52 fold enrichment (6-mer frequency, TF over GST control)	1.55 fold enrichment (6-mer frequency, TF over GST control)	1.39 fold enrichment (6-mer frequency, TF over GST control)	1.35 fold enrichment (6-mer frequency, TF over GST control)	1.28 fold enrichment (6-mer frequency, TF over GST control)	1.55 fold enrichment (6-mer frequency, TF over GST control)	1.44 fold enrichment (6-mer frequency, TF over GST control)	1.42 fold enrichment (6-mer frequency, TF over GST control)
CTCAAC	1.15 fold enrichment (6-mer frequency, TF over GST control)	1.41 fold enrichment (6-mer frequency, TF over GST control)	1.27 fold enrichment (6-mer frequency, TF over GST control)	1.24 fold enrichment (6-mer frequency, TF over GST control)	1.11 fold enrichment (6-mer frequency, TF over GST control)	1.16 fold enrichment (6-mer frequency, TF over GST control)	1.28 fold enrichment (6-mer frequency, TF over GST control)	1.24 fold enrichment (6-mer frequency, TF over GST control)
GTTTTT	1.07 fold enrichment (6-mer frequency, TF over GST control)	1.3 fold enrichment (6-mer frequency, TF over GST control)	1.25 fold enrichment (6-mer frequency, TF over GST control)	1.23 fold enrichment (6-mer frequency, TF over GST control)	1.2 fold enrichment (6-mer frequency, TF over GST control)	1.36 fold enrichment (6-mer frequency, TF over GST control)	1.34 fold enrichment (6-mer frequency, TF over GST control)	1.21 fold enrichment (6-mer frequency, TF over GST control)
AATGGT	1.38 fold enrichment (6-mer frequency, TF over GST control)	1.33 fold enrichment (6-mer frequency, TF over GST control)	1.33 fold enrichment (6-mer frequency, TF over GST control)	1.27 fold enrichment (6-mer frequency, TF over GST control)	1.41 fold enrichment (6-mer frequency, TF over GST control)	1.43 fold enrichment (6-mer frequency, TF over GST control)	1.4 fold enrichment (6-mer frequency, TF over GST control)	1.39 fold enrichment (6-mer frequency, TF over GST control)
TTCCCA	1.24 fold enrichment (6-mer frequency, TF over GST control)	1.25 fold enrichment (6-mer frequency, TF over GST control)	1.15 fold enrichment (6-mer frequency, TF over GST control)	1.25 fold enrichment (6-mer frequency, TF over GST control)	1.27 fold enrichment (6-mer frequency, TF over GST control)	1.42 fold enrichment (6-mer frequency, TF over GST control)	1.25 fold enrichment (6-mer frequency, TF over GST control)	1.33 fold enrichment (6-mer frequency, TF over GST control)
TTGCCC	1.3 fold enrichment (6-mer frequency, TF over GST control)	1.41 fold enrichment (6-mer frequency, TF over GST control)	1.43 fold enrichment (6-mer frequency, TF over GST control)	1.38 fold enrichment (6-mer frequency, TF over GST control)	1.38 fold enrichment (6-mer frequency, TF over GST control)	1.22 fold enrichment (6-mer frequency, TF over GST control)	1.35 fold enrichment (6-mer frequency, TF over GST control)	1.23 fold enrichment (6-mer frequency, TF over GST control)
ATCGAT	1.13 fold enrichment (6-mer frequency, TF over GST control)	1.17 fold enrichment (6-mer frequency, TF over GST control)	1.1 fold enrichment (6-mer frequency, TF over GST control)	1.09 fold enrichment (6-mer frequency, TF over GST control)	1.11 fold enrichment (6-mer frequency, TF over GST control)	1.09 fold enrichment (6-mer frequency, TF over GST control)	1.15 fold enrichment (6-mer frequency, TF over GST control)	1.11 fold enrichment (6-mer frequency, TF over GST control)
GCTAAA	1.19 fold enrichment (6-mer frequency, TF over GST control)	1.15 fold enrichment (6-mer frequency, TF over GST control)	1.13 fold enrichment (6-mer frequency, TF over GST control)	1.08 fold enrichment (6-mer frequency, TF over GST control)	1.08 fold enrichment (6-mer frequency, TF over GST control)	1.04 fold enrichment (6-mer frequency, TF over GST control)	1.13 fold enrichment (6-mer frequency, TF over GST control)	1.08 fold enrichment (6-mer frequency, TF over GST control)
ATGTAA	1.18 fold enrichment (6-mer frequency, TF over GST control)	1.26 fold enrichment (6-mer frequency, TF over GST control)	1.37 fold enrichment (6-mer frequency, TF over GST control)	1.32 fold enrichment (6-mer frequency, TF over GST control)	1.26 fold enrichment (6-mer frequency, TF over GST control)	1.3 fold enrichment (6-mer frequency, TF over GST control)	1.32 fold enrichment (6-mer frequency, TF over GST control)	1.3 fold enrichment (6-mer frequency, TF over GST control)
